Source: PubChem BioAssay AID1159580 (chemical genetic matrix, 2015)
Values joined by “and” are separate entries in the source; they are usually repeats but may differ in a detail not shown here. Equal entries are not always repeated. Screen size: about 5,500 compounds; about 2,000 (36%) were called active. Not shown: some 18% with an inconclusive outcome. No stated cut-off is given here; in the data, active means normalized growth mostly below about 0.91 (no sharp cut-off); inconclusive means no clear call, values can overlap the other calls; inactive means mostly above about 0.92. The list shows a part of the results.

Experiment: chemical genetic growth profiling, strain panel (AID 1159580);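 further: tested at 20 µM; growth read once vehicle control cultures reached saturation at 30 °C; 1 = growth at the plate median or of vehicle wells; lower values mean less growth of the strain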
Settings: S. cerevisiae deletion strains, growth OD

Measured: normalized growth

COc1cc(OC)c2c(=O)c(OC)c(-c3ccc(OC)c(OC)c3)oc2c1
inactive: locus YAL021C, strain ccr4, active compounds read low 1.01 | locus YAL026C, strain drs2, active compounds read low 1.02 | locus YAL030W, strain snc1, active compounds read low 1.02 | locus YBL061C, strain skt5, active compounds read low 1 | locus YBR009C, strain hhf1, active compounds read low 1.01 | locus YBR021W, strain FUR4, active compounds read low 0.952 | locus YBR023C, strain chs3, active compounds read low 1.01 | locus YBR171W, strain sec66, active compounds read low 1.04 | locus YBR229C, strain ROT2, active compounds read low 1 | locus YBR231C, strain swc5, active compounds read low 1 | locus YBR279W, strain paf1, active compounds read low 1.02 | locus YCL011C, strain gbp2, active compounds read low 1.01 | locus YCL016C, strain dcc1, active compounds read low 1.01 | locus YCL029C, strain bik1, active compounds read low 1.01 | locus YCL061C, strain MRC1, active compounds read low 1.02 | locus YCL069W, strain vba3, active compounds read low 1.02 | locus YCR088W, strain abp1, active compounds read low 1.03 | locus YDL005C, strain med2, active compounds read low 1.02 | locus YDL035C, strain GPR1, active compounds read low 0.996 | locus YDL040C, strain nat1, active compounds read low 1.01 | locus YDL074C, strain BRE1, active compounds read low 0.995 | locus YDL101C, strain DUN1, active compounds read low 1 | locus YDL185W, strain tfp1, active compounds read low 1.01 | locus YDL192W, strain arf1, active compounds read low 0.987 | locus YDR001C, strain nth1, active compounds read low 1.02 | locus YDR069C, strain doa4, active compounds read low 1.02 | locus YDR101C, strain arx1, active compounds read low 1.01 | locus YDR137W, strain rgp1, active compounds read low 1.06 | locus YDR150W, strain NUM1, active compounds read low 0.998 | locus YDR159W, strain sac3, active compounds read low 1.02 | locus YDR162C, strain NBP2, active compounds read low 0.98 | locus YDR195W, strain ref2 1.04 | locus YDR297W, strain sur2, active compounds read low 1.01 | locus YDR318W, strain mcm21, active compounds read low 0.977 | locus YDR334W, strain swr1, active compounds read low 1.02 | locus YDR335W, strain msn5, active compounds read low 1.03 | locus YDR388W, active compounds read low 0.995 | locus YDR392W, strain spt3, active compounds read low 0.91 | locus YDR502C, strain sam2, active compounds read low 1.01 | locus YEL003W, strain gim4, active compounds read low 1.02 | locus YEL037C, strain rad23, active compounds read low 1.02 | locus YEL061C, strain CIN8 (second series), active compounds read low 1.02 | locus YEL061C, strain CIN8, active compounds read low 1 | locus YER015W, strain faa2, active compounds read low 1.01 | locus YER016W, strain bim1, active compounds read low 1.01 | locus YER110C, active compounds read low 1.02 | locus YER111C, strain swi4, active compounds read low 1.03 | locus YER155C, strain BEM2 (second series), active compounds read low 1.02 | locus YER155C, strain BEM2, active compounds read low 1 | locus YER167W, strain BCK2, active compounds read low 1 | locus YFR010W, strain ubp6, active compounds read low 1.03 | locus YGL078C, strain dbp3, active compounds read low 1.02 | locus YGL086W, strain mad1, active compounds read low 1.01 | locus YGL167C, strain pmr1, active compounds read low 1 | locus YGL173C, strain kem1, active compounds read low 1.01 | locus YGL227W, strain vid30, active compounds read low 1.02 | locus YGL240W, strain doc1, active compounds read low 1.03 | locus YGL248W, strain PDE1, active compounds read low 0.97 | locus YGL253W, strain hxk2, active compounds read low 1.02 | locus YGR078C, strain PAC10, active compounds read low 0.958 | locus YGR135W, strain pre9, active compounds read low 0.968 | locus YGR252W, strain gcn5, active compounds read low 0.915 | locus YHR013C, strain ard1, active compounds read low 1.01 | locus YHR027C, strain rpn1, active compounds read low 1.01 | locus YHR030C, strain SLT2, active compounds read low 1.01 and 0.976 | locus YHR079C, strain IRE1 (second series), active compounds read low 1.02 | locus YHR079C, strain IRE1, active compounds read low 0.992 | locus YHR094C, strain hxt1, active compounds read low 1.01 | locus YHR129C, strain ARP1, active compounds read low 0.992 | locus YHR142W, strain chs7, active compounds read low 1.01 | locus YHR200W, strain rpn10, active compounds read low 1 | locus YIL066C, strain RNR3, active compounds read low 0.982 | locus YIL073C, strain SPO22, active compounds read low 1.03 | locus YIL125W, strain kgd1, active compounds read low 1.02 | locus YIR030C, strain dcg1, active compounds read low 1 | locus YJL092W, strain hpr5, active compounds read low 1.02 | locus YJL095W, strain BCK1 (second series), active compounds read low 1.01 | locus YJL095W, strain BCK1, active compounds read low 0.934 and 1 | locus YJL115W, strain asf1, active compounds read low 1.02 | locus YJL129C, strain trk1, active compounds read low 1.01 | locus YJL134W, strain LCB3, active compounds read low 1.01 | locus YJL154C, strain vps35, active compounds read low 1 | locus YJL164C, strain tpk1, active compounds read low 1.01 | locus YJL166W, strain qcr8, active compounds read low 1 | locus YJL168C, strain set2, active compounds read low 1.02 | locus YJL187C, strain SWE1 (second series), active compounds read low 0.996 | locus YJL187C, strain SWE1, active compounds read low 1.01 | locus YJR043C, strain POL32, active compounds read low 1 | locus YJR066W, strain TOR1, active compounds read low 0.941 | locus YJR075W, strain HOC1, active compounds read low 0.986 | locus YKL009W, strain mrt4, active compounds read low 1.02 | locus YKL068W, active compounds read low 1 | locus YKL085W, strain MDH1 (second series), active compounds read low 0.997 | locus YKL085W, strain MDH1, active compounds read low 0.997 | locus YKL160W, strain elf1, active compounds read low 0.995 | locus YKR001C, strain vps1, active compounds read low 0.994 | locus YKR026C, strain gcn3, active compounds read low 0.997 | locus YKR091W, strain srl3, active compounds read low 1.02 | locus YLL001W, strain dnm1, active compounds read low 1.03 | locus YLL026W, active compounds read low 1.01 | locus YLL041C, strain sdh2, active compounds read low 1.01 | locus YLR027C, strain aat2, active compounds read low 1.01 | locus YLR039C, strain RIC1, active compounds read low 0.976 | locus YLR058C, strain SHM2, active compounds read low 0.984 | locus YLR102C, strain apc9, active compounds read low 1.01 | locus YLR113W, strain HOG1, active compounds read low 0.978 | locus YLR221C, strain rsa3, active compounds read low 1.01 | locus YLR258W, strain gsy2, active compounds read low 1.02 | locus YLR262C, strain YPT6 (second series), active compounds read low 1.08 | locus YLR262C, strain YPT6, active compounds read low 0.984 | locus YLR268W, strain sec22, active compounds read low 1.03 | locus YLR320W, strain mms22, active compounds read low 0.985 | locus YLR330W, strain CHS5, active compounds read low 1.01 | locus YLR342W, strain FKS1 (second series), active compounds read low 0.973 | locus YLR342W, strain FKS1, active compounds read low 1.01 | locus YLR357W, strain rsc2, active compounds read low 1.02 | locus YLR370C, strain arc18, active compounds read low 1.01 | locus YLR371W, strain rom2, active compounds read low 1.02 | locus YLR384C, strain iki3, active compounds read low 1.01 | locus YLR418C, strain cdc73, active compounds read low 0.954 | locus YML016C, strain PPZ1, active compounds read low 0.992 | locus YML032C, strain rad52, active compounds read low 0.987 | locus YML120C, strain ndi1, active compounds read low 1.02 | locus YML124C, strain tub3, active compounds read low 1 | locus YMR058W, strain fet3, active compounds read low 1.03 | locus YMR078C, strain ctf18, active compounds read low 1.01 | locus YMR125W, strain sto1, active compounds read low 1.03 | locus YMR129W, active compounds read low 1.03 | locus YMR205C, strain PFK2, active compounds read low 1.03 | locus YMR223W, strain ubp8, active compounds read low 0.972 | locus YMR231W, strain pep5, active compounds read low 1.02 | locus YMR263W, strain SAP30, active compounds read low 0.996 | locus YMR307W, strain GAS1, active compounds read low 0.981 | locus YNL067W, strain RPL9B, active compounds read low 1 | locus YNL071W, strain lat1, active compounds read low 1.01 | locus YNL153C, strain GIM3, active compounds read low 0.972 | locus YNL183C, strain NPR1, active compounds read low 0.926 | locus YNL209W, strain ssb2, active compounds read low 1.01 | locus YNL233W, strain BNI4, active compounds read low 0.955 | locus YNL248C, strain rpa49, active compounds read low 1.02 | locus YNL250W, strain rad50, active compounds read low 1.03 | locus YNL271C, strain bni1, active compounds read low 1.02 | locus YNL298W, strain CLA4, active compounds read low 0.998 | locus YNL307C, strain MCK1, active compounds read low 1.01 | locus YNL322C, strain KRE1 (second series), active compounds read low 1.02 | locus YNR049C, strain mso1, active compounds read low 1.02 | locus YNR052C, strain pop2, active compounds read low 0.993 | locus YOL006C, strain TOP1, active compounds read low 1.03 | locus YOL012C, strain htz1 0.947 | locus YOL147C, strain pex11, active compounds read low 1.02 | locus YOR001W, strain rrp6, active compounds read low 1.01 | locus YOR061W, strain CKA2, active compounds read low 1.01 | locus YOR069W, strain VPS5, active compounds read low 1.01 | locus YOR070C, strain gyp1, active compounds read low 1.03 | locus YOR080W, strain dia2, active compounds read low 1.01 | locus YOR083W, strain WHI5, active compounds read low 0.997 | locus YOR106W, strain vam3, active compounds read low 0.992 | locus YOR136W, strain idh2, active compounds read low 1.02 | locus YOR144C, strain elg1, active compounds read low 1.01 | locus YOR184W, strain ser1, active compounds read low 0.992 | locus YOR231W, strain MKK1, active compounds read low 1.01 | locus YOR265W, strain rbl2, active compounds read low 1 | locus YOR270C, strain vph1, active compounds read low 1.09 | locus YOR290C, strain snf2, active compounds read low 1 | locus YOR316C, strain cot1, active compounds read low 1.01 | locus YPL051W, strain arl3, active compounds read low 0.993 | locus YPL078C, strain atp4, active compounds read low 1.02 | locus YPL106C, strain sse1, active compounds read low 0.999 | locus YPL240C, strain hsp82, active compounds read low 1 | locus YPL256C, strain CLN2, active compounds read low 0.976 | locus YPR119W, strain clb2, active compounds read low 1.01 | locus YPR141C, strain kar3, active compounds read low 1.02 | locus YPR163C, strain tif3, active compounds read low 1 | locus YPR167C, strain met16, active compounds read low 1.04 | strain wtn01, active compounds read low 1.04
